According to PubChem BioAssay (NCI):
The panel holds about 83,000 compounds, 20% with a hit somewhere; the sample as a whole holds those more often.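 Assay: single dose, 48 h. Readout: percent growth (0 = no net growth; negative = cell death). Active: <10.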 Unmarked numbers belong to inactive results. Active and inactive are the calls of the source.

Key:
Test in all cases: NCI-60 one-dose screen, 48 h (100 = growth as untreated, 0 = no growth, -100 = all killed)
SR leukemia = conditions: 10 µM unless noted
RPMI-8226 leukemia = conditions: 10 µM unless noted
OVCAR-8 ovarian = conditions: 10 µM unless noted
OVCAR-5 ovarian = conditions: 10 µM unless noted
OVCAR-4 ovarian = conditions: 10 µM unless noted
SK-OV-3 ovarian = conditions: 10 µM unless noted
IGROV1 ovarian = conditions: 10 µM unless noted
OVCAR-3 ovarian = conditions: 10 µM unless noted
HS 578T breast = conditions: 10 µM
NCI/ADR-RES ovarian = conditions: 10 µM unless noted

Row | Compound | growth (SR leukemia) | growth (RPMI-8226 leukemia) | growth (OVCAR-8 ovarian) | growth (OVCAR-5 ovarian) | growth (OVCAR-4 ovarian) | growth (SK-OV-3 ovarian) | growth (IGROV1 ovarian) | growth (OVCAR-3 ovarian) | growth (HS 578T breast) | growth (NCI/ADR-RES ovarian)
1 | CCNC(=O)Nc1nc2ccc(Oc3ccnc(C(=O)NC)c3)cc2s1 | 30.4% | 85% | 91.6% | 92.9% | 83% | 88.1% | 90% | 83.1% | 87.3% | 73.3%
2 | C=CC[n+]1c(/C=C2\Sc3ccccc3N2C)sc(-c2ccccc2)c1-c1ccccc1 | 1.88% (active) | 0.0474% (active) | 15.1% | 21.9% | 23.8% | -15% (active) | 36.7% | 15.1% | 56.9% | 85%
3 | c1cc[n+](Cc2c3ccccc3cc3c2ccc2ccccc23)cc1 | 21.2% | 17.6% | 39.8% | 81.1% | 34.4% | 87.9% | 13.7% | 36% | 13.3% | 99.3%
4 | Cc1ccc2oc(=O)cc(-c3cc(-c4cc5ccccc5oc4=O)nc(N)c3C#N)c2c1 | 74.3% | 72.9% | 61.1% | 101% | 8.25% (active) | 78.8% | 81.6% | 77.1% | 70.7% | 80.4%
5 | CC(C)[C@@H]1CC[C@@H]2[C@@H]1[C@H](OC(=O)/C=C/c1ccccc1)[C@]1(C(C)C)C[C@@H](OC(=O)CO)[C@@]2(C)O1 | 41.8% | 53.7% | 16.5% | 109% | 79.4% | 91.3% | 102% | 83.6% | -15.4% (active) | 13.9%
6 | CO/C=C/C(=O)c1cc2cnc3c(=N)cc(NC(=O)C(C)C)c([nH]1)c23 | -24% (active) | -38.1% (active) | 0.655% (active) | -16.3% (active) | -10.7% (active) | -25.7% (active) | -40% (active) | -45.1% (active) | -6.02% (active) | -9.63% (active)
7 | C=C1CC[C@@H]2[C@](C)(COC(C)=O)[C@H](OC(C)=O)CC[C@@]2(C)[C@@H]1C/C=C1/C(=O)OC[C@H]1OC(C)=O | 5.73% (active) | 14.1% | 27.1% | 53.7% | 66.5% | 101% | 103% | -21.3% (active) | 100% | 25%
8 | CCCCn1c(C)nc2ccc(Nc3nc(N4CCN(C)CC4)nc4nc[nH]c34)cc21 | 84% | 88.2% | 91.8% | 95.6% | 97.8% | 104% | 94.1% | 99.2% | 86.8% | 104%
9 | COc1cnc2c(c1)C(=O)c1c-2n(CCCN2CCC(N)CC2)c(=O)c2cc([N+](=O)[O-])ccc12 | 2.78% (active) | 39.6% | 42.4% | 119% | 60.4% | 30.4% | 56% | 79.7% | 81.4% | 76%
10 | COc1ccc2c(c1OC)C(=O)O[C@@H]2[C@H]1c2c(c(C#CC#Cc3ccc(F)c(F)c3)c3c(c2OC)OCO3)CCN1C | 60.2% | 67.3% | 87.9% | 96.5% | 99.9% | 76% | 90.1% | 104% | 101% | 89.3%
11 | O=C(c1ccccc1)C(c1ccccc1)N1CCOCC1 (stereo not given) | 95.6% | 101% | 105% | 105% | 108% | 105% | 104% | 101% | 97% | 98.6%
12 | Ic1ccccc1-c1ccccc1 | 102% | 103% | 110% | 114% | 109% | 111% | 117% | 111% | 102% | 110%
13 | O=C(Cn1cncn1)Nc1ccc(-c2nc3ccccc3s2)cc1 | 83.8% | 83.3% | 94.6% | 115% | 80.6% | 99.9% | 92.4% | 91% | 103% | 102%
14 | CSC1=C(N)C(=O)c2[nH]cc(CO)c2C1=N | 6.06% (active) | -32.9% (active) | -62% (active) | -76% (active) | -95.7% (active) | -94.4% (active) | -62.5% (active) | -74.8% (active) | 5% (active) | -23% (active)
15 | O=C(NO)c1ccc(Cn2c(=O)n(CCc3ccccc3)c(=O)c3ccccc32)cc1 | 20% | 25.8% | 20.2% | 76.5% | 19.2% | 26.3% | 41% | 13.8% | 68.9% | 57.5%
16 | CC(C)(C)CC(C)(C)Nc1c(-c2c(O)c3ccccc3oc2=O)nc2c(Cl)cc(C(F)(F)F)cn12 | 104% | 99.2% | 102% | 109% | 100% | 93% | 90.4% | 112% | 103% | 108%
17 | CCCCCCCC(=O)SCC/C=C/[C@@H]1CC(=O)NCc2cc(ccn2)C2=N[C@@](C)(CS2)C(=O)N[C@@H](C(C)C)C(=O)O1 | 14.3% | 13.6% | 6.26% (active) | 2.85% (active) | 10.9% | -22.6% (active) | -8.98% (active) | -22.9% (active) | -8.43% (active) | 4.18% (active)
18 | Cc1[nH]n(C(N)=S)c(=O)c1N=Nc1ccc(S(=O)(=O)Nc2ccncn2)cc1 | 111% | 47.2% | 106% | 111% | 95.1% | 100% | 67.3% | 99% | 86.2% | 104%
19 | O=C(Nc1cccc([N+](=O)[O-])c1)c1ccc(Cl)c(Cl)c1 | 80.7% | 79.1% | 43.5% | 94.2% | 16.7% | 53.3% | 47% | 53.8% | 70% | 79%
20 | COc1cnc2c(c1)C(=O)c1c-2n(CCCN2CCOCC2)c(=O)c2cc(Cl)ccc12 | 7.63% (active) | 9.78% (active) | 32.8% | 69.1% | 41.6% | 10.7% | 43.2% | 25.8% | 79.2% | 19.2%
21 | Cc1nn(-c2nc3ccccc3[nH]2)c2c1C(c1ccc(O)cc1)CC(=O)N2 (stereo not given) | 53.7% | 101% | 55.3% | 109% | 112% | 84.3% | 75.9% | 93.2% | 28.1% | 88.5%
22 | C=C1C(=O)O[C@H]2[C@H]1CC/C(C=Nc1c(N)cc(C(F)(F)F)cc1C(F)(F)F)=C\CC[C@@]1(C)O[C@@H]21 | 0.897% (active) | -18.7% (active) | 4.81% (active) | -9.13% (active) | -71.6% (active) | 48.8% | -46.3% (active) | -93.8% (active) | 16.7% | -23.1% (active)
23 | Nc1c2c(c(O)c3c1=C(CO)C=N3)=NCCS2=O (stereo not given) | 3.82% (active) | 20.7% | -18.8% (active) | -61.6% (active) | -96.7% (active) | 77% | -15.2% (active) | -51.5% (active) | 1.72% (active) | 0.866% (active)
24 | C=C1C(=O)O[C@H]2[C@H]1CC/C(Cn1cc(-c3cc(C)c(C)cc3C)nn1)=C\CC[C@@]1(C)O[C@@H]21 | -5.15% (active) | -24.6% (active) | -55.9% (active) | -45.6% (active) | -94.3% (active) | 76.2% | -63.9% (active) | -95.2% (active) | 11.6% | 5.12% (active)
25 | O=C(Cn1c(=O)ccn(CCCCCCCCOc2ccc(Br)cc2)c1=O)Nc1ccc(Oc2ccc(Cl)cc2)cc1 | 28.7% | 34.2% | 63.9% | 108% | 53.4% | 65.3% | 77.2% | 83.7% | 81.8% | 42.7%
26 | CC(=O)C(C(C)=O)C(c1ccccc1)C(C(C)=O)C(C)=O | 105% | 98.7% | 96.5% | 102% | 87.1% | 95.4% | 104% | 116% | 99.8% | 94.5%
27 | CC(N)C(Cc1ccc(Cl)cc1)c1ccc(Cl)cc1 (stereo not given) | -9.14% (active) | 25.3% | 71.5% | 77.9% | 71.7% | 81.9% | 77.8% | 87.2% | 71.6% | 87.5%
